Vaccinia Venus: inhibitors of vaccinia virus (Venus reporter); Vaccinia virus Venus reporter expression, fluorescence; Potency, µM (top dose mostly 36.5 µM), actives largely listed as inhibitors; 0.46% of 330,000 active; AID 720580; calls by dose curve; tested in A549 cells; further: nearly all actives have a fitted effect of over 30% in size
AMA1-RON2 inh: inhibitors of Plasmodium falciparum AMA1-RON2 interaction | 0.2% of 360,000 active | AlphaScreen AMA1-biotinylated RON2 peptide binding | Potency, µM (doses to about 58.2 µM), most hits filed as inhibitors; further: nearly all actives have a fitted effect of over 45% in size
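AMA1 (3D7) with his tag at 25 nM final met compounds first, then biotinylated RON2 peptide at 25 nM; detection used donor plus acceptor beads, 10 µg/mL apiece, read by AlphaScreen after 30 min at room temperature.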
Pf growth 96h: P. falciparum growth inhibition at 96 hours. AID 504834. Potency, µM (doses to about 28.7 µM), actives largely listed as inhibitors. P. falciparum luciferase reporter growth, 96 h. 6.9% of 320,000 active
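96 h incubation, 37 C, 5% CO2, of luciferase-reporter P. falciparum-infected RBCs (2% hematocrit, 0.05% parasitemia final) with test compounds; endpoint luminescence.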
Pf growth 48h: P. falciparum growth inhibition at 48 hours (one generation); AID 504832; 5.9% of 310,000 active; P. falciparum luciferase growth in erythrocytes, 48 h; Potency, µM (top dose mostly 28.7 µM), usual class: inhibitors
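A one-generation exposure of luciferase-tagged malaria parasites in RPMI 1640/Albumax erythrocyte culture, 37 C and 5% CO2. Inhibition is inferred from decreased luminescence after adding detection reagent.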
Vaccinia mCherry: vaccinia inhibition (mCherry reporter) | Vaccinia virus mCherry reporter infection, fluorescence | Potency, µM (top dose mostly 36.5 µM), usual class: inhibitors | 0.63% of 310,000 active; calls by dose curve; tested in A549 cells; further: nearly all actives have a fitted effect of over 35% in size
A number is an active result; [ ] = remark or other dose. Shown are actives, neighbours in structure and some others; about 8.7% of the full set was active somewhere. Unless noted, the call rests on the fitted dose curve; in most records, active means well fitted curve in the direction sought with a large enough effect; inconclusive means small, poorly fitted or top-dose-only effect, or another doubt; inactive means no such curve, though single readings can be large; an effect the other way counts as inactive or inconclusive.

What do the screens show for `COc1cc(/C=N/NC(=O)COc2cccc(F)c2)ccc1OS(=O)(=O)c1ccc(C)cc1`?
Vaccinia Venus: inactive; AMA1-RON2 inh: inactive; Pf growth 96h: 8.3µM; Pf growth 48h: inconclusive; Vaccinia mCherry: inactive

How did CCCNC(=S)NC1CC2CCCC(C1)N2Cc1ccc(F)cc1 (stereo unspecified) do in these assays?
AMA1-RON2 inh: inactive; Pf growth 96h: inconclusive; Pf growth 48h: inconclusive

What do the screens show for `CCC1Oc2ccc(C)cc2N(CC(=O)N(Cc2cccnc2)Cc2ccc(C)o2)C1=O` (stereo unspecified)?
AMA1-RON2 inh: inactive; Pf growth 96h: inactive; Pf growth 48h: 12µM

Results for CCC(NC(=O)c1ccncc1)c1ccccc1 (stereo unspecified) ?
Vaccinia Venus: inactive; AMA1-RON2 inh: inactive; Pf growth 96h: 14.7µM; Pf growth 48h: inactive; Vaccinia mCherry: inactive

How did CN(C)S(=O)(=O)n1cc(/C=C(\NC(=O)c2ccccc2F)C(=O)NCCCn2ccnc2)c2ccccc21 do in these assays?
Vaccinia Venus: inactive; AMA1-RON2 inh: inactive; Pf growth 96h: inactive; Pf growth 48h: 10.4µM; Vaccinia mCherry: inactive

Results for CN(C)C(=O)CCC(=O)NCC1Cc2cccc(-c3ccccc3C(F)(F)F)c2O1 (stereo unspecified) ?
Vaccinia Venus: inactive; Vaccinia mCherry: inactive

How did COc1ccc(OC(C)C(=O)Nc2ccc([N+](=O)[O-])cc2)cc1 (stereo unspecified) do in these assays?
Vaccinia Venus: inactive; AMA1-RON2 inh: inactive; Pf growth 96h: 15µM; Pf growth 48h: inconclusive; Vaccinia mCherry: inactive

Results for Clc1ccc(-c2noc3ncnc(NCCCN4CCN(c5ccccc5)CC4)c23)cc1 ?
Vaccinia Venus: inactive; Vaccinia mCherry: inactive

How did COC1=C(Nc2ccc(OC)cc2)C(=O)C(OC)=C(Nc2ccc(OC)cc2)C1=O do in these assays?
Vaccinia Venus: inactive; AMA1-RON2 inh: inactive; Vaccinia mCherry: inactive

How did CCCNC(=O)COC(=O)/C=C/c1ccc(C)o1 do in these assays?
Vaccinia Venus: inactive; AMA1-RON2 inh: inactive; Pf growth 96h: inactive; Pf growth 48h: inactive; Vaccinia mCherry: inactive

Results for Cc1cccc(CN2CCC(N3CC(C)OC(C)C3)CC2)c1 (stereo unspecified) ?
Vaccinia Venus: inactive; AMA1-RON2 inh: inactive; Pf growth 96h: 12µM; Pf growth 48h: inactive; Vaccinia mCherry: inactive

Results for COC(=O)c1cc2oc3ccccc3c2n1Cc1ccc(Cl)cc1 ?
Vaccinia Venus: inactive; Vaccinia mCherry: inactive

How did CCC(=O)N1CCc2cc(Br)cc(S(=O)(=O)N3CCCC(C(=O)Nc4ccc(C)c(F)c4)C3)c21 (stereo unspecified) do in these assays?
Vaccinia Venus: inactive; Vaccinia mCherry: inactive

What do the screens show for `CC(C)Oc1cccc(C(=O)Nc2ccc3oc(-c4cccc(Cl)c4)nc3c2)c1`?
Vaccinia Venus: inactive; Vaccinia mCherry: inactive

Results for CC(=O)c1ccc(-c2cc(F)cc3c2OC(CNC(=O)c2ccc[n+]([O-])c2)C3)s1 (stereo unspecified) ?
Vaccinia Venus: inactive; Vaccinia mCherry: inactive

What do the screens show for `O=C(NCc1cccc(F)c1)c1ccc(-n2cnc3cccnc32)cc1`?
Vaccinia Venus: inactive; Vaccinia mCherry: inactive

What do the screens show for `CCN(CC)c1nc(C#N)nc(N2CCOCC2)n1`?
Vaccinia Venus: inactive; Vaccinia mCherry: inactive

How did O=c1cc(-c2ccccc2)[nH]c2ccc(F)cc12 do in these assays?
Vaccinia Venus: inconclusive; AMA1-RON2 inh: inactive; Pf growth 96h: 1.5µM; Pf growth 48h: 0.59µM; Vaccinia mCherry: inactive

What do the screens show for `COc1ccc(OCC(=O)Nc2ccc(-c3nc4cc(C)cc(C)c4o3)cc2)cc1`?
Vaccinia Venus: inactive; Vaccinia mCherry: inactive

How did O=C(NN1CCOCC1)c1cc(-c2cccs2)nc2ccccc12 do in these assays?
Vaccinia Venus: inactive; AMA1-RON2 inh: inactive; Pf growth 96h: inactive; Pf growth 48h: inactive; Vaccinia mCherry: inactive

Results for C/C(=N/NC(=O)CNS(=O)(=O)c1ccccc1)c1ccc(Br)cc1 ?
Vaccinia Venus: inactive; AMA1-RON2 inh: inactive; Pf growth 96h: 13µM; Pf growth 48h: inconclusive; Vaccinia mCherry: inactive

How did CCSc1ncc(Cl)c(C(=O)N2CCN(c3ccccc3OC)CC2)n1 do in these assays?
Vaccinia Venus: inactive; Vaccinia mCherry: inactive

Results for COc1ccc(C(=O)c2c(C)c3ccccc3n2CC(O)CNC(C)C)cc1 (stereo unspecified) ?
AMA1-RON2 inh: inactive; Pf growth 96h: inconclusive; Pf growth 48h: 12µM

What do the screens show for `CCc1ccc(Oc2c(C(F)(F)F)oc3c(CN4CCC(C)CC4)c(O)ccc3c2=O)cc1`?
Vaccinia Venus: inactive; Vaccinia mCherry: inactive

How did NC1(c2ccc(-c3nc4ccn5c(=O)[nH]nc5c4cc3-c3ccccc3)cc2)CCC1 do in these assays?
Vaccinia Venus: 10µM; Vaccinia mCherry: 7.94µM

What do the screens show for `O=C(CC1Sc2ncnn2C1=O)Nc1ccc(Br)cc1` (stereo unspecified)?
Vaccinia Venus: inactive; AMA1-RON2 inh: inactive; Pf growth 96h: 10µM; Pf growth 48h: inactive; Vaccinia mCherry: inactive

What do the screens show for `COc1ccc(N(C)C(=O)c2cc3c(s2)-c2ccc(Cl)cc2S(=O)(=O)C3)c(OC)c1`?
AMA1-RON2 inh: inactive; Pf growth 96h: 13µM; Pf growth 48h: inconclusive

How did O=C(CSc1nc2ccccc2o1)NC1CCCC1 do in these assays?
Vaccinia Venus: inactive; AMA1-RON2 inh: inactive; Pf growth 96h: inactive; Pf growth 48h: inactive; Vaccinia mCherry: inactive

Results for O=C(NCCO)/C(=C/c1ccc(Br)cc1)NC(=O)c1cccs1 ?
AMA1-RON2 inh: inactive; Pf growth 96h: inactive; Pf growth 48h: inactive

How did COc1ccc(-c2cc(=O)c3ccccc3o2)cc1 do in these assays?
Vaccinia Venus: inactive; AMA1-RON2 inh: inactive; Pf growth 96h: inconclusive; Pf growth 48h: inactive; Vaccinia mCherry: inactive

What do the screens show for `CC(C)OCCCN1C=C2C(=O)C(C)(OC(=O)CCc3ccccc3)C(=O)C=C2C=C1c1ccc(C#N)cc1` (stereo unspecified)?
Vaccinia Venus: inactive; AMA1-RON2 inh: inactive; Pf growth 96h: inconclusive; Pf growth 48h: 10.4µM; Vaccinia mCherry: inactive

What do the screens show for `COc1ccc2sc(-c3ccc(SC)cc3)c(-c3ccc(O)cc3)c2c1`?
Vaccinia Venus: 11µM; AMA1-RON2 inh: inactive; Vaccinia mCherry: inconclusive

What do the screens show for `COc1cccc(-c2cc(C(=O)N3CCN(C(c4ccccc4)c4ccccc4)CC3)no2)c1`?
Vaccinia Venus: inactive; AMA1-RON2 inh: inactive; Pf growth 96h: 1.5µM; Pf growth 48h: 8.3µM; Vaccinia mCherry: inactive

What do the screens show for `COc1cc(OC)c(C(=O)Nc2ccc(S(=O)(=O)N3CCCCC3)cc2)cc1OC`?
Vaccinia Venus: inactive; AMA1-RON2 inh: inactive; Pf growth 96h: 14.7µM; Pf growth 48h: inconclusive; Vaccinia mCherry: inactive

Results for Cc1cc(C)n(-c2ccc(C(=O)O)cc2)n1 ?
Vaccinia Venus: inactive; AMA1-RON2 inh: inactive; Pf growth 96h: 1.85µM; Pf growth 48h: inactive; Vaccinia mCherry: inactive

Source: PubChem BioAssay
